Screening data: PubChem BioAssay, several laboratories
Most compounds without a hit are left out; they make up all but 3.7% or so of the library.
TIM10 inh: growth inhibitors of TIM10 yeast strain; S. cerevisiae TIM10 strain growth, BacTiter-Glo luminescence, 24 h; inhibition, % at 10 µM; 330,000 compounds, 1.4% hits; AID 463195;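 active means inhibition of 40% or more at the single tested concentration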;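 further: wild-type TIM10 isogenic control strain grown at permissive 25 °C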
PfHsp90 yeast 2: growth inhibition of yeast expressing Plasmodium Hsp90. S. cerevisiae expressing PfHsp90, BacTiter-Glo ATP, 48 h; yeast lacking PDR1 and PDR3 efflux regulators. inhibition, % at 9.4 µM. 310,000 compounds, 0.32% hits;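 active means every replicate shows inhibition above about 80%, whatever the replicate mean, limit read from the data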
tim23-1 inh: growth inhibitors of tim23-1 mutant yeast. S. cerevisiae tim23-1 growth, BacTiter-Glo luminescence, 24 h. inhibition, % at 20 µM. 330,000 compounds, 1.3% hits. AID 463212;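 active means growth inhibition of the mutant yeast at or above 50%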;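 further: temperature-sensitive mutant grown at 25 °C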
tim10-1 inh: growth inhibitors of tim10-1 mutant yeast. inhibition, % at 20 µM. S. cerevisiae tim10-1 ts strain growth, BacTiter-Glo, 24 h. 330,000 compounds, 2.2% hits;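 active means inhibition of at least 40%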;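 further: mutant grown at 25 °C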
V-ATPase pH: regulators of yeast V-ATPase proton transport; S. cerevisiae, pHLuorin cytosolic pH fluorescence; response, % at 10 µM; 350,000 compounds, 0.37% hits; AID 504577; in the data active means response mostly above about 7.3%, no sharp cut-off; inactive means mostly below about 5.4%; further: actives read high
Hits are given with their value; – = inactive; · = not tested or not shown.

SMILES	TIM10 inh	PfHsp90 yeast 2	tim23-1 inh	tim10-1 inh	V-ATPase pH
O=S(=O)(NC1CCCCC1Nc1ccc(Cl)cc1)c1ccccc1 (stereo unspecified)	–	–	–	–	–
COC(=O)C(Nc1ccccc1Cl)(c1cc(C)c(O)c(C)c1)C(F)(F)F (stereo unspecified)	–	–	–	–	–
Cc1ccc(-n2nnnc2C(Cl)c2nnnn2-c2ccc(C)cc2)cc1	·	110	·	·	–
CCCNC(=O)C(Cc1ccccc1)NC(=O)Cc1ccccc1 (stereo unspecified)	–	–	–	–	–
CCN(CC)N=Nc1[nH]nc2nc(C)cc(C)c12	–	110	–	–	–
CSc1nnnc2ccccc12	·	–	·	·	–
O=S(=O)(Nc1nc2ccccc2nc1N1CCN(c2ccccn2)CC1)c1ccc(Cl)cc1	·	104	·	·	–
Cc1ccc(-n2nc(C)c(C(=O)N3CCN(C(=O)c4ccco4)CC3)c2-n2cccc2)cc1	–	–	–	–	–
Cc1sc(NC(=O)c2ccco2)c(C(c2cccnc2)N2CCC(C)CC2)c1C (stereo unspecified)	–	92	–	–	–
CC(C)(C)C(=O)NC(=S)Nc1ccccc1N1CCCC1	–	–	–	–	–
CCCOC(=O)c1ccc(Oc2cn[nH]c2-c2ccc(OC)cc2O)cc1	–	106	–	–	–
CCCN1CCC(NC(=O)Nc2ccc(F)cc2F)CC1	–	–	–	–	15
CC(=O)Nc1cc2c(cc1NC(=O)Cn1nc(-c3ccccc3)ccc1=O)OCCO2	–	–	–	–	–
Nc1ccc2nc(SCC(=O)Nc3ccc(N4CCOCC4)c(Cl)c3)sc2c1	–	–	–	–	–
CCCN1Cc2cccc(C(=O)Nc3ccc4c(c3)OCO4)c2C1=O	–	–	–	–	–
Cc1cc(C)c2c(N=NN3CCCCC3)[nH]nc2n1	–	110	–	–	–
COc1cc(/C=C2/CCCC(C(=O)C(F)(F)F)=C2O)ccc1O	–	–	–	–	–
O=C(CC1CCCC1)N1CCN(S(=O)(=O)c2ccccc2)CC1	–	–	–	–	668
Nc1ccc2nc3c(=O)n(CCc4ccccc4)c(=O)[nH]c3nc2c1	–	·	–	–	51
CC(C)N1CCN(c2ccc(OC[C@H]3CO[C@](Cn4cncn4)(c4ccc(Cl)cc4Cl)O3)cc2)CC1	–	101	–	–	–
COc1ccc(/C=C/C(=O)c2ccc(OC)cc2OC)c(OC)c1	–	–	–	–	–
CC(C)N1CCN(c2ccc(OCC3COC(Cn4cncn4)(c4ccc(Cl)cc4Cl)O3)cc2)CC1 (stereo unspecified)	·	113	·	·	–
Nc1ccccc1C#CC(=O)c1ccccc1	–	114	–	–	–
C=CCNC(=S)Nc1ccc(N(C)C)cc1	–	–	–	–	–
Cc1cccc(N2CCN(S(=O)(=O)c3c(C)noc3/C=C/N(C)C)CC2)c1C	–	111	–	–	–
SMILES	TIM10 inh	PfHsp90 yeast 2	tim23-1 inh	tim10-1 inh	V-ATPase pH
COc1ccc(NC(=O)CN(C)S(=O)(=O)c2ccc3c(c2)NC(=O)CS3)cc1	–	–	–	–	–
O=C(CCSCc1cccc(Cl)c1)NCCc1ccc(Cl)cc1	–	–	–	–	58
c1ccc(-c2ccc(C(c3ccccc3)n3ccnc3)cc2)cc1 (stereo unspecified)	·	105	·	·	–
OCCCn1c(C2CCCN2c2nc(-c3ccc(F)cc3)cs2)nc2cc(Cl)c(Cl)cc21 (stereo unspecified)	–	107	–	–	–
CNC(=O)c1ccc(CN(C)C(=O)c2cccc(S(=O)(=O)N3CCc4ccccc4C3)c2)cc1	·	·	·	·	–
COC(=O)c1cc(C(=O)OCC(=O)c2ccc3c(c2)NC(=O)CO3)cc([N+](=O)[O-])c1	–	·	–	–	–
COc1ccc(-n2c(Cc3cccn3C)nnc2SCC(=O)Nc2ccccc2)cc1	–	–	–	–	–
COc1cc(NC(=O)Cn2cnc3c(SC)nc(N)nc32)cc(OC)c1OC	–	–	–	–	–
Cc1ccc(C(=O)NCCOC23CC4CC(CC(C4)C2)C3)cc1	–	–	–	–	–
On1ccccc1=S	·	107	·	·	–
CCc1ccc(OCC(=O)NNC(=S)NC(=O)C2CC2)c(Br)c1	–	108	–	–	–
CCOc1ccc(NC2c3ccccc3C(=O)N2Cc2ccc3c(c2)OCO3)cc1 (stereo unspecified)	–	–	–	–	–
CCN(CCCNC(=O)CN1C(=O)COc2ccc(S(=O)(=O)N3CCC(C)CC3)cc21)Cc1ccccc1	–	–	–	–	–
FC(F)(F)c1cccc(NC(=S)NC2CCCC2)c1	–	–	–	–	–
Cn1c(=O)cc(-c2ccccc2)c2ccccc21	–	·	–	–	13
COc1ccc(OC)c(Nc2nc(NCCC(C)C)nc(N)c2[N+](=O)[O-])c1	–	–	–	–	–
Oc1ccc(-c2csc(Nc3ncccn3)n2)c(O)c1	–	–	–	–	15
COc1ccc(OCCCC(=O)Nc2ccc3c(c2)OCO3)cc1	–	·	–	–	16
CCOc1ccc(S(=O)(=O)NCc2ccccn2)c(C)c1C	–	93	–	–	–
CNS(=O)(=O)c1ccc2c(c1)C(=O)c1cc(S(=O)(=O)NC)ccc1CC2	–	–	–	–	–
Cc1ccc(/C=C2/NC(=O)N(Cc3ccc(Br)cc3)C2=O)o1	–	109	–	–	–
COc1ccc(-n2cc3ccc([N+](=O)[O-])cc3n2)cc1	–	–	–	–	–
O=C(NCc1ccco1)c1ccc2c(c1)N(Cc1ccc(Cl)cc1)CCS2	–	–	–	–	14
Cc1cccc(OCC(=O)Nc2ccccc2N2CCCCC2)c1C	–	–	–	–	8.8
Cc1ccc(C2=N/C(=C\c3ccc(F)cc3)C(=O)N2)cc1	–	–	–	–	–
SMILES	TIM10 inh	PfHsp90 yeast 2	tim23-1 inh	tim10-1 inh	V-ATPase pH
Cc1c(NC(=O)Nc2ccc(Cl)cc2)c(=O)n(-c2ccccc2)n1C	–	–	–	–	–
CCCN(C(=O)CSc1ccccc1C(=O)O)C1CCS(=O)(=O)C1 (stereo unspecified)	–	–	–	–	15
COC(=O)c1ccc(NC(=O)Nc2ccc([N+](=O)[O-])cc2)cc1	–	–	–	–	–
COc1ccccc1NC(=O)COC(=O)c1c(NC(C)=O)sc(C)c1C	·	·	·	·	–
Cc1ccccc1N(CC(=O)NCC1CCCO1)C(=O)CNS(=O)(=O)c1ccc(F)cc1 (stereo unspecified)	–	–	–	–	–
COc1ccc(N2CC(C(=O)N3CCc4ccccc43)CC2=O)cc1 (stereo unspecified)	–	–	–	–	–
N#C/C(=C/c1ccc(O)cc1)C(=O)NCc1ccc(Cl)cc1	–	103	–	–	–
COc1ccc(N(CC(=O)Nc2nccs2)S(=O)(=O)c2c(C)nn(C)c2C)cc1	–	–	–	–	14
Cc1ccc(C(=O)NCc2nnc(SCC(=O)NC(C)c3ccccc3)n2C)cc1 (stereo unspecified)	–	–	–	–	–
Cc1[nH]c2ccccc2c1CCNC(=O)CCC(=O)c1ccccc1	–	–	–	–	17
NC(=NC(=O)c1ccc(OCC(F)(F)F)nc1)c1ccccc1	–	–	–	–	–
